# Assay outcomes deposited in PubChem BioAssay by National Center for Advancing Translational Sciences (NCATS).
# AMA1-RON2 inh – disrupts binding of P. falciparum AMA1 to RON2; AID 720542; Potency, µM (titrated, usually from 58.2 µM), inactives show at the top dose activity change, negative = inhibition, hits mostly inhibitors; 0.2% of 360,000 active; AlphaScreen AMA1-biotinylated RON2 peptide binding;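 further: 0% = vehicle wells and -100% = peptide control; nearly all actives have a fitted effect of over 45% in size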
#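 AMA1 (3D7) with his tag at 25 nM final met compounds first, then biotinylated RON2 peptide at 25 nM; detection used donor plus acceptor beads, 10 µg/mL apiece, read by AlphaScreen after 30 min at room temperature.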
# Pf growth 96h – inhibits malaria parasite growth, 96 h; P. falciparum luciferase reporter growth, 96 h; Potency, µM (doses to about 28.7 µM), without a hit: at the highest dose activity change, negative = inhibition, hits mostly inhibitors; 6.9% of 320,000 active; AID 504834
#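 Plates of compound plus infected erythrocytes (2% hematocrit, 0.05% parasitemia final) incubate 96 hours, 37 C, 5% CO2. Detection reagent added; reduced luminescence from the parasites' luciferase reporter flags inhibition.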
# HCV inh – blocks hepatitis C virus | Huh7.5.1 HCVcc-Cre infection, luciferase reporter, 44 h | Potency, µM (highest dose often 41.8 µM), for the others: top-dose activity change, negative = inhibition, usual class: inhibitors | 3.4% of 340,000 active | AID 651820
#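 Infectious HCV cell culture screen: compound-treated cells (1,000/well, pre-plated 4 h) are infected with HCVcc-Cre at roughly 0.5 moi and grown 44 h. Infection is quantified by luciferase signal after 15 min substrate incubation at room temperature.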
# Pf growth 48h – P. falciparum growth inhibition at 48 hours (one generation); P. falciparum luciferase growth in erythrocytes, 48 h; Potency, µM (series often up to 28.7 µM), for inactives: top-dose activity change, negative = inhibition, hits mostly inhibitors; 5.9% of 310,000 active; AID 504832
#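 Growth was read as firefly luciferase luminescence after a 48 h, 37 C, 5% CO2 exposure of compounds to reporter-bearing P. falciparum cultures (0.1% parasitemia, 2% hematocrit final) in Albumax-supplemented RPMI 1640.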
# * marks the source's active call; other numbers are inactive results; ? = inconclusive; . = no result given; [ ] = dose if it differs, or a comment. Only some compounds are listed: those with a hit (about 11% of all), similar ones and a draw of the others. The call rests on the fitted dose curve; in most records, active means well fitted curve in the direction sought with a large enough effect; inconclusive means small, poorly fitted or top-dose-only effect, or another doubt; inactive means no such curve, though single readings can be large; an effect the other way counts as inactive or inconclusive. Unless noted, on the % scale 0 is the no-effect control and ±100 the full control effect; potency means the concentration at half of the fitted maximal effect.
SMILES,AMA1-RON2 inh,Pf growth 96h,HCV inh,Pf growth 48h
CC(C)CN1CCC(=O)N([C@H](CSc2ccccc2)Cc2ccccc2)CC1,-4%,13µM*,?,?
CCCCCCNC(=O)CCCCCNS(=O)(=O)c1ccc(Br)cc1,15%,65%,-13%,?
COc1cc(C2C(C#N)=C(N)Oc3c2ccc2ccccc32)ccc1OCC(=O)Nc1ccc(C)cc1 (stereo not given),-12%[11.6 µM],0%,2µM*,10µM*
Cc1cc(Br)ccc1NC(=O)CNC(=O)CN(C)C1CCS(=O)(=O)C1 (stereo not given),11%,-2%,8%,-7%
O=C(N=C1SC2CS(=O)(=O)CC2N1Cc1ccccc1)C1CC1 (stereo not given),-4%,.,.,.
C[C@H]1c2cccc(O)c2C(O)=C2C(=O)[C@]3(O)C(O)=C(C(N)=O)C(=O)[C@@H](N(C)C)C3[C@@H](O)C21 (stereo not given in full),-30%,0.41µM*,17%,3.7µM*
CC1(OC(=O)CCc2ccccc2)C(=O)C=C2C=C(c3ccc(C#N)cc3)N(CCc3c[nH]c4ccccc34)C=C2C1=O (stereo not given),-2%,?,?,12µM*
O=C(NCC(=O)N(c1cccnc1)C(C(=O)NC1CCCC1)c1ccc(F)cc1)c1ccco1 (stereo not given),.,-31%[5.75 µM],.,29%
CCCN(C(=O)CSc1nc2cc(S(=O)(=O)N(CC)CC)ccc2o1)C1CCS(=O)(=O)C1 (stereo not given),14%,5.2µM*,?,?
O=C(Nc1ccc([N+](=O)[O-])cc1Cl)c1cc(Cl)ccc1O,-7%,?,1.3µM*,?
CCOC(=O)C1(CCc2ccccc2)CCN(C(=O)CN2CCOC2=O)CC1,-11%,1.7µM*,2%,26%
CCc1nnc(NC(=O)CSc2sc3c(O)cc(=O)[nH]c3c2C#N)s1,10µM*,?,9%,26%
O=C(N/N=C/c1ccc(O)cc1O)NC12CC3CC(CC(C3)C1)C2,55%,-28%,6%,?
COc1ccc(-c2nc(S(=O)(=O)c3ccccc3)c(NCCCN3CCOCC3)o2)cc1,47%,.,13%,.
CCOC(=O)C1CCN(Cc2ccc3ccccc3c2)CC1,?,13µM*,-10%,-1%
Cc1ccc(Sc2ncccc2C(=O)O)cc1C,17%,59%,21%,-2%
COc1ccc(/C(C)=N/NC(=O)C(NC(=O)c2ccccc2)c2n[nH]c(=O)c3ccccc23)c(OC)c1 (stereo not given),-3%,-28%,27%,?
C=CCOC(=O)C(C#N)c1nc2ccccc2nc1N1CCN(Cc2ccccc2)CC1 (stereo not given),-4%,-21%,-13%,?
Cc1ncsc1CCOC(=O)c1cccc([N+](=O)[O-])c1,0%,?,-5%,29%
Cc1cc(OC(C)C(=O)NCc2ccncc2)c2c3c(c(=O)oc2c1)CCC3 (stereo not given),30%,?,?,-7%
Cc1ccc(S(=O)(=O)OCCC2=CC(=O)CCN2Cc2ccccc2)cc1,31%,.,-5%,.
Cc1cc(NS(=O)(=O)c2ccc(NC(=O)COc3c(C)cc(Br)cc3C)cc2)no1,-13%,9.3µM*,7%,-7%
COc1ccccc1C(=O)NCCC(=O)N1CCN(c2ccccc2Cl)CC1,33%,12µM*,22%,8.3µM*
COc1ccc(OC)c(C(=O)CSc2nc3c(c(=O)n(C)c(=O)n3C)n2C(C)C)c1,-10%,15µM*,5%,5%
Cc1noc(C)c1CSCC(=O)Nc1nc2ccc(F)cc2s1,-7%,-23%,?,?
SMILES,AMA1-RON2 inh,Pf growth 96h,HCV inh,Pf growth 48h
CN(CC(=O)N1CCN(Cc2ccccc2)CC1)S(=O)(=O)c1cccc2nsnc12,-2%,4.1µM*,-13%,-2%
CC(=O)Nc1ccc(S(=O)(=O)NNC(=O)c2cccc(Cl)c2)cc1,10%,?,-20%,?
OCCn1c(C(F)(F)F)nc2ccccc21,5%,4%,9%,-10%
COc1ccccc1CCNC(=O)c1ccc(NC(=O)CC2SC(N3CCCCC3)=NC2=O)cc1 (stereo not given),-5%,10µM*,?,12µM*
O=C(NNS(=O)(=O)c1ccccc1)C1CC(c2cccnc2)=NO1 (stereo not given),24%,1%,15%,?
COc1cccc(N2CCN(C(=O)/C=C/c3ccco3)CC2)c1,-11%,?,-22%,?
CCOC(=O)c1cnn(-c2ccccc2)c1-n1cccc1C(=O)C(=O)Nc1ccccc1C(F)(F)F,-14%,15µM*,?,13µM*
Cc1cccc2c1CC(C)(C)N=C2C1=C(O)CC(C)(C)CC1=O,10%,13µM*,2%,?
O=C(Cn1cnc2ccccc2c1=O)Nc1ccc(S(=O)(=O)N2CCCC2)cc1,-12%,-18%,2%,-16%
CCNc1nc(NCC)nc(N(C#N)CCOc2ccccc2)n1,4%,5.2µM*,-5%,?
COCC1CCCN(Cc2cn(-c3ccccc3)nc2-c2ccc3c(c2)OCO3)C1 (stereo not given),-21%,?,3%,9.3µM*
CCCn1cc(SCC(=O)NCc2ccco2)c2ccccc21,-3%,6.6µM*,?,2.1µM*
Cc1cc(O)cc2c1C(c1ccc(F)cc1)CC1(CC(C)(C)NC(=S)N1)O2 (stereo not given),19%,30%,22µM*,?
O=c1c2cc3c(nc2[nH]c(=S)n1-c1ccccc1)CCCC3,38%,5%,-4%,5%
CCOC(=O)C(CCCP(=O)(c1ccccc1)c1ccccc1)(NC(C)=O)C(=O)OCC,-1%,-22%,-2%,10%
COc1ccc(/C=N/N2CCN(Cc3ccc(C)cc3)CC2)cc1Br,?,-13%,?,?
COc1ccc(CN2CSC(=S)N(Cc3ccc(OC)cc3)C2)cc1,85%,?,-3%,12µM*
CCCCCC(=O)N1CC2(CC(c3cccc(NC(=O)CC)c3)=NO2)C[C@H]1C(N)=O (stereo not given in full),-3%,20%,1%[8.37 µM],30%
CCCCCn1c(=O)c(C(=O)Nc2cnccn2)c(O)c2ccccc21,43%,-16%,8.9µM*,?
COc1ccc(N2CCN(C(=O)Cc3ccc(Cl)cc3)CC2)cc1,18µM*,89%,-27%,-10%
Cc1ccnc(N2C(=O)CSC2c2ccc(Cl)cc2)c1 (stereo not given),-3%,?,-16%,?
CCOC(=O)C1=C(N)OC2=C(C(=O)CC(C)(C)C2)C1c1ccc(CC)s1 (stereo not given),-25%,4.1µM*,-28%,24%
COc1ccc(S(=O)(=O)N2CCCCC2)cc1NC(=O)c1ccc2ccccc2n1,3%,-1%,?,0%
O=C(Nc1cc2c3c(c1)C1CCCC1CN3CC1CCCC21)c1ccccc1 (stereo not given),-29%,45%,16µM*,13µM*
CCOC(=O)CCCc1sc(N)nc1-c1[nH]c(=O)[nH]c1C,1.5µM*,-23%[5.75 µM],27%,23%
O=C(c1cccs1)N1CCCC(N2CCN(c3ccc(F)cc3)CC2)C1 (stereo not given),-5%,86%,-15%,-8%
CCCCn1c(N)c(N(CC(C)C)C(=O)c2cccs2)c(=O)[nH]c1=O,-4%,0%,10%,-11%
CCCCn1c(=O)[nH]c2nc3cc(NC(C)=O)ccc3nc2c1=O,5%,2%,14%,15µM*
